Bioassay records (PubChem BioAssay)
Vc quorum ag = quorum light induction in luxS cqsA deficient V. cholerae | V. cholerae BH1578 lux reporter, luminescence, 6 h | activation, % at 18.7 µM | actives 0.16% (n = 350,000) | AID 588436; in the data active means activation mostly above about 9.7%, no sharp cut-off
FBA Mtb inh = inhibitors of M. tuberculosis fructose-bisphosphate aldolase. P9WQA3. purified M. tuberculosis FBA, fluorescence read-out. inhibition, % at 1 µM. actives 2.3% (n = 360,000). AID 588726; in the data active means inhibition above about 27%
Target sequence (P9WQA3 whole entry, looked up): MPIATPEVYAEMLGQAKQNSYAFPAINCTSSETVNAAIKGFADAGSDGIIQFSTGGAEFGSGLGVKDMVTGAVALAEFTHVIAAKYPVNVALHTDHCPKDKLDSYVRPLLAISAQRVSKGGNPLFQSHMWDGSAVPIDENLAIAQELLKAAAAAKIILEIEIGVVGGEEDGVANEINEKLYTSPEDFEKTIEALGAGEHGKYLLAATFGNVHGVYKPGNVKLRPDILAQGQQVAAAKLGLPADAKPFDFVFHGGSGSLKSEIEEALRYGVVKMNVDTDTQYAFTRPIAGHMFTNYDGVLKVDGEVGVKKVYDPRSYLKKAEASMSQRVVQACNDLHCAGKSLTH
SARS 3CLpro inh = SARS-CoV 3CLpro protease inhibition; recombinant SARS-CoV 3CLpro, quenched FRET peptide cleavage; AID 1706; P0C6X7; actives 0.14% (n = 290,000); inhibition, % at 6 µM; in the data active means inhibition above about 12%
PrPC TRFRET = inhibitors of human cell surface prion protein PrPC; P04156; inhibition, % at 13.8 µM; actives 0.43% (n = 370,000); TR-FRET read-out; in the data active means inhibition above about 24%
GDH-TPI counter = counter-screen for M. tuberculosis FBA inhibitors: GDH-TPI coupled enzymes; AID 588335; inhibition, % at 4.8 µM; actives 1.2% (n = 360,000); GDH-TPI coupled enzyme counterscreen, NADH absorbance; in the data active means inhibition above about 30%
A number is an active result; . = inactive; / = not tested or not shown; + = active, no number. Most compounds without a hit are left out; they make up all but 3.9% or so of the library.

SMILES	Vc quorum ag	FBA Mtb inh	SARS 3CLpro inh	PrPC TRFRET	GDH-TPI counter
CCOc1ccc(/C=C2/SC(=S)N(C(C(=O)O)c3ccccc3)C2=O)cc1OCC (stereo not drawn)	.	.	.	.	.
CCOC(=O)c1cc(C#N)c(N2CCN(C(=O)c3cccc(C(F)(F)F)c3)CC2)nc1C(F)(F)F	.	.	.	.	.
O=C(c1cnc2sccn2c1=O)N1CCCc2ccccc21	.	.	/	.	32
COC(=O)/C=C/C1=CN(Cc2ccccc2)CCC1=O	.	.	/	.	61.0
CCOc1cc(/C=C2\SC(=S)N(C(C(=O)O)c3ccccc3)C2=O)ccc1O (stereo not drawn)	.	.	.	.	37.5
COC(=O)C1=CN(C(C)C)C=C(C(=O)OC)C1c1cc(Br)c(OC)c(OC)c1	.	154	.	.	.
CCCCNc1c(-c2ccc(OC)c(SC(C)CC)c2)nc2cnccn12 (stereo not drawn)	.	.	/	.	.
CCOC(=O)/C=C/C(=O)OCC(=O)Nc1c(Cl)cccc1Cl	.	.	.	.	.
O=C(NN=Cc1ccccc1OC(F)F)c1ccc(NS(=O)(=O)c2cccs2)cc1	.	.	/	.	32.2
CCC1(C)Cc2c(sc3[nH]c(=S)[nH]c(=S)c23)CO1 (stereo not drawn)	.	.	.	.	.
COc1ccc(-c2cc3nc(C)n(N)c(=O)c3s2)cc1	.	+	.	.	32
O=C(NN=Cc1ccc(OC(F)F)cc1)c1ccc(NS(=O)(=O)c2cccs2)cc1	.	.	/	.	33.3
Cc1ccc(/C=C2/SC(=S)N(c3ccc(S(=O)(=O)Nc4nccs4)cc3)C2=O)cc1	.	.	.	.	39
O=C(N/N=C/c1ccccc1)c1ccc2c(c1)OCO2	.	.	.	.	.
CCOC(=O)C(=CNc1ccc2c(c1)c1ccccc1n2CC)C(=O)OCC	.	.	.	.	.
COc1ccc(NC(=O)N2CCN(S(=O)(=O)c3ccc(F)cc3)CC2)c(OC)c1	.	.	.	.	.
CCCCCC(=O)Nc1c2c(nc3ccccc13)CCC2	.	.	.	.	.
COCCOC(=O)C1=C(C)NC(=O)NC1c1c(Cl)nc2ccccn2c1=O (stereo not drawn)	.	.	.	.	31.1
Cc1ccccc1NC(=S)N/N=C/c1ccc(O)cc1O	.	.	.	.	56
COc1ccc(CCNc2oc(COc3ccc(F)cc3)nc2C#N)cc1	.	.	.	.	.
O=S(=O)(Nc1cccc(-c2cn3c(n2)SCC3)c1)c1ccccc1F	.	.	.	.	.
Cc1cccc(C)c1NC(=O)C(c1ccc([N+](=O)[O-])cc1)N(C)C(=O)c1ccccn1 (stereo not drawn)	.	.	.	.	.
COc1cc(C2NC(=O)NC(C)=C2C(=O)OC2CCCCC2)cc(Cl)c1O (stereo not drawn)	.	184	.	.	.
CCOc1ccc(N2CC(C(=O)Nc3nnc(Cc4ccc(OC)c(OC)c4)s3)CC2=O)cc1 (stereo not drawn)	.	.	.	.	.
COc1ccccc1/C=C\C(=O)NCC(=O)N/N=C/c1ccc(O)cc1O	.	.	.	.	36
SMILES	Vc quorum ag	FBA Mtb inh	SARS 3CLpro inh	PrPC TRFRET	GDH-TPI counter
COc1nc(NCCc2ccc(OC)c(OC)c2)nc(OC)n1	.	.	.	.	.
CCOC(=O)Nc1ccc(Oc2ccccc2)cc1	.	.	.	.	.
CCc1cc(=O)oc2cc(OS(C)(=O)=O)ccc12	.	.	.	.	.
CCOc1ccc(NC(=O)c2cccc(-n3cccc3)c2)cc1S(=O)(=O)N1CCOCC1	.	.	/	.	.
CCC(=O)Nc1ccc(NC(=O)CSc2nnnn2Cc2ccccc2)cc1C	.	.	.	.	.
O=C(O)c1ccc(N/N=C/c2cccc3nccnc23)cc1	.	.	.	.	46
CCOC(=O)N1CCN(Cc2ccc3ccccc3c2)CC1	.	.	.	.	.
COc1ccc(N=C(C)C2=C(O)c3ccccc3C2=O)cc1	.	.	.	.	36.4
CCCCN(C(=O)c1cc(S(=O)(=O)N2CCCCCC2)ccc1OC)c1ccccc1	.	.	/	.	.
CC(=O)O[C@H]1C[C@@H]2OC3C=C(C)CCC3(C)[C@@]1(C)[C@@]21CO1 (stereo partly drawn)	.	.	/	88	.
COc1ccc(-c2cc(=O)c3c(O)cc(OC4OC(COC5OC(C)C(O)C(O)C5O)C(O)C(O)C4O)cc3o2)cc1O (stereo not drawn)	.	.	/	.	42.2
CCCC(=O)Nc1ccc2oc(-c3ccc(OC)c(Br)c3)nc2c1	.	125	.	.	.
